About 14,000 (4.5%) of roughly 310,000 compounds showed an effect of 50% or more. The effect is printed as a negative number. This is one part of a sample in which strong results are shown more often than they occur.
Target: human ether-à-go-go-related gene (hERG) potassium channel (human, UniProt Q12809)
Assay: primary screen, population patch clamp on CHO cells stably expressing hERG; higher = less effect of the substance
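Also: peak tail current of the secondary pulse compared with the same well before compound.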

human ether-à-go-go-related gene (hERG) potassium channel, sequence (Q12809 whole entry, looked up): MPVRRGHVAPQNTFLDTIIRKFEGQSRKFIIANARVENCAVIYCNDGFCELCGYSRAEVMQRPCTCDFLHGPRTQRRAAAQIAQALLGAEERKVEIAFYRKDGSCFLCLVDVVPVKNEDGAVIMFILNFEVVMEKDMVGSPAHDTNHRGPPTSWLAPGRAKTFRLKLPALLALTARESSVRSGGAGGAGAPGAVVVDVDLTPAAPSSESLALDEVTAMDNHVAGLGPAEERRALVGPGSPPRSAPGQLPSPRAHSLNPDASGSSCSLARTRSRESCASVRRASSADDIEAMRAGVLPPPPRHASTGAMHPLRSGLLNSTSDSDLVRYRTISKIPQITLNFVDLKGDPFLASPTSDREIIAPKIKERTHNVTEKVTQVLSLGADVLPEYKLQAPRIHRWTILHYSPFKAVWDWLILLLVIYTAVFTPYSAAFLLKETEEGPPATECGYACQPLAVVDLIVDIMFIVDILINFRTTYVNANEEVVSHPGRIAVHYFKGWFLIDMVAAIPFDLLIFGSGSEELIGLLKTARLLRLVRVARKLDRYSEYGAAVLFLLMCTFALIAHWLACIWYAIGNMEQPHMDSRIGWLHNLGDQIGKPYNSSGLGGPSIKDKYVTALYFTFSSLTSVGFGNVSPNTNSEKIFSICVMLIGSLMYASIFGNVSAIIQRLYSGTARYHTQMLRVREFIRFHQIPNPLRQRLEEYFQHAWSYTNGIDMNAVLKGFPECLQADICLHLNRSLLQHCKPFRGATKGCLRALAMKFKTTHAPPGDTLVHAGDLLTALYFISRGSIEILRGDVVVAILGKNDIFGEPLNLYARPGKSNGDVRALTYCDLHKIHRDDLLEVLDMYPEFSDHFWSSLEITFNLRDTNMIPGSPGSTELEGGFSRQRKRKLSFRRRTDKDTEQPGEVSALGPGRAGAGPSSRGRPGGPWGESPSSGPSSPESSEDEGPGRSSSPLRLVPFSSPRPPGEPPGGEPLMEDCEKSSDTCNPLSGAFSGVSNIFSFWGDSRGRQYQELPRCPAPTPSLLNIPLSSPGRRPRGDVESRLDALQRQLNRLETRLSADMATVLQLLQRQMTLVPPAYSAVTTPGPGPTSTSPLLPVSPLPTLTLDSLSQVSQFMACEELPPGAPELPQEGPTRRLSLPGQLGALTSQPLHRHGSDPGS

SMILES	hERG current change (%, negative = inhibition) at 10uM [%]
Cc1cccc(NC(=O)CN(c2ccc(C(C)C)cc2)S(=O)(=O)c2c(C)nn(C)c2C)n1	-12.2
CCCCC[C@H](O)/C=C/[C@@H]1[C@@H](C/C=C\CCCC(=O)O)[C@@H](O)C[C@H]1O.NC(CO)(CO)CO	9.22
CCc1ccccc1N1CCN(S(=O)(=O)c2ccc(F)c(C)c2)CC1	4.43
COc1ccc(/C=C(/NC(=O)c2ccccc2)c2nc3ccccc3[nH]2)cc1OC	-12.5
Br.Cc1ccc(C(=O)Cn2c(=N)n(N)c3ccccc32)cc1	-14.7
CCOC(=O)c1c(NC(C)=O)sc2c(O)cccc12	2.36
COc1ccc(C(=O)N/C(=C/c2cccnc2)C(=O)N2CCN(C)CC2)cc1OC	11.4
Cc1ccc(C(O)CN2C3=NCCN3c3ccccc32)cc1.Cl (centres unmarked)	-61.1
Cc1cccc(C(=O)Oc2csc(=S)n2C(=O)c2cccc(C)c2)c1	6.76
O=[N+]([O-])c1ccccc1N/N=C1\CC2CC=CC12 (centres unmarked)	46.5
CCN(CC)C(=O)Cn1cc(C(=O)C(=O)NCCCn2ccnc2)c2ccccc21	27.8
COc1ccc(C2CC(c3cccs3)=NN2C(=O)CSc2nncn2C)cc1OC (centres unmarked)	4.67
Cc1ccc(CN(Cc2ccccn2)C(=O)Nc2c(F)cccc2F)cc1	-0.968
CN(C)c1ccc(-c2nnc(-c3cccnc3)o2)cc1	7.04
Oc1ccc(Br)cc1CNc1cnc2ccccc2c1	16.4
Cc1cc(C)n2cc(CSc3nnc(-c4ccccc4)o3)nc2n1	-38.3
Cn1c(=O)cc(SCC(=O)NCCCN2CCOCC2)c2ccc(Cl)cc21	-3.15
O=C(COC(=O)C1CCC1)Nc1ccccc1Sc1ccccc1	7.34
CCOCCCNC(=O)c1cc2c(=O)n3cccc(C)c3nc2n1C	12.4
O=C(/C=C/c1ccc(Cl)cc1)NCCN1CCOCC1	-24
COC(CNc1nc(SC)nc2sc3c(c12)CCN(C)C3)OC	-52.5

SMILES	hERG current change (%, negative = inhibition) at 10uM [%]
O=C(CSc1nc2ccccc2c(=O)n1-c1ccccc1Cl)NC1CCS(=O)(=O)C1 (centres unmarked)	6.55
CCOC(=O)c1ccc2[nH]c3c(c2c1)CCCC3	-19.2
CN(C)CCOc1ccccc1Cc1ccccc1.O=C(O)CC(O)(CC(=O)O)C(=O)O	-61.9
COc1ccc2nc(C)cc(N3CC(C)OC(C)C3)c2c1 (centres unmarked)	-49.6
CN1C(=O)Cc2cc(S(=O)(=O)N3CCN(c4cccc(Cl)c4)CC3)ccc21	15.3
O=S(=O)(NCC(c1cccnc1)N1CCN(Cc2ccccc2)CC1)c1ccc(Cl)cc1 (centres unmarked)	-78.3
CCC(=O)c1ccc(N2CCN(C(=O)c3cc([N+](=O)[O-])ccc3N3CCN(C)CC3)CC2)c(F)c1	-46.4
CCN(CC)CCCCCC(=O)Nc1ccccc1C(=O)Nc1ccccc1	-55.8
COc1ccc(OC)c(S(=O)(=O)N2CCCC(C(=O)N3CCOCC3)C2)c1 (centres unmarked)	20.5
Cc1nc(CCNC(=O)CC2C(=O)NCCN2Cc2ccc(F)cc2)sc1C (centres unmarked)	12.3
N#Cc1cncc(-c2ccc3c(c2)OCCOCCOCCOCCOCCO3)n1	-86.9
COc1cc(C(=O)Nc2cc(C(F)(F)F)ccc2N2CCOCC2)ccc1O	-26.6
CC(C)=CC(=O)N1CCCC(N2CCN(c3ccc(F)cc3)CC2)C1 (centres unmarked)	-0.816
COC(=O)c1ccccc1NS(=O)(=O)c1ccc2[nH]c(=O)[nH]c2c1	16.4
COc1ccc(NC(=O)C/C(C)=N/NC(=O)c2ccncc2)c([N+](=O)[O-])c1	-59.8
Cc1cc(OC(=O)c2cccs2)ccc1C(C)C	12.1
CSc1ncccc1C(=O)N1CCN(S(=O)(=O)c2ccc3ccccc3c2)CC1	-34.9
COc1ccc(CCNC(=O)C2CC(c3ccc(C(F)(F)F)cc3)=NO2)cc1 (centres unmarked)	-6.74
CC1(O)CC(=O)N(c2ccccc2)O1 (centres unmarked)	-1.7
Cc1cccc(NC(=O)CSc2nnc(-c3ccco3)o2)c1C	-4.42
COc1ccc(NC(=O)CSC2CC(=O)N(c3ccc4c(c3)OCCO4)C2=O)cc1 (centres unmarked)	4.54

SMILES	hERG current change (%, negative = inhibition) at 10uM [%]
O=[N+]([O-])c1cccc(S(=O)(=O)c2ccc(NCCO)c([N+](=O)[O-])c2)c1	-51
CCOC(=O)C1C(c2ccc(O)c(OCC)c2)NC(=S)NC1(O)C(F)(F)F (centres unmarked)	-12.5
Cc1ccc(-n2ncc3c(NCC4CCCO4)ncnc32)c(C)c1 (centres unmarked)	12.9
COc1cccc(C(=O)NCCNC(=O)c2cnccn2)c1	19.5
Cc1ccc(NC(=O)COC(=O)c2cc(=O)c3ccccc3o2)cc1F	12.9
CCOC(=O)C1CCN(C(=O)COc2ccc(Cl)cc2Cl)CC1	-40.7
CCOc1ccc(COC(=O)C2CC(=O)N(CCc3ccccc3)C2)cc1OC (centres unmarked)	-21.6
CCCCC(CC)C(=O)Nc1cc(C(=O)NCCC)ccc1N1CCC2(CC1)CC(c1cccc(Br)c1)=NO2 (centres unmarked)	-7.85
CC1CCN(CCCn2c(SCC(=O)Nc3ccccc3Cl)nc3ccccc3c2=O)CC1	-70.8
CCCCn1c(CN2CCN(C(=O)c3ccco3)CC2)nc2c1c(=O)n(C)c(=O)n2C	-34.1
C=CCN(C(=O)CSc1nc2ccsc2c(=O)n1Cc1ccccn1)c1ccccc1	-19.4
O=[N+]([O-])c1ccccc1S(=O)(=O)Oc1ccc(/C=N/n2cnnc2)cc1	-40.6
O=C(COc1ccccc1)N1CCN(C/C=C/c2ccccc2)CC1	-58.1
Cc1cccc(NC(=O)CN2C(=O)S/C(=C\c3ccccn3)C2=O)c1	30.2
FC(F)Oc1ccc(NC(=S)N2CCN(Cc3ccccc3)CC2)cc1	-56
O=C(Nc1ccc2c(c1)CCC2)C1CCCN(c2ncccn2)C1 (centres unmarked)	-2.53
O=C1N(C2CCCC2)C[C@@H]2C[C@@H](c3cccn3-c3nccs3)N3CCC[C@@]123	-66.6
Cl.OCCNCc1cc(Br)ccc1OCc1ccccc1Cl	-74.9
CCOc1ccc(OCC)c(NC(=O)C2CCCN(C(=O)c3ccc(Cl)cc3)C2)c1 (centres unmarked)	-34
CCOC(=O)c1cnc2ccc(Cl)cc2c1NCCN(C)C	-22.8
COc1ccc(NC(=O)C(=O)NCCN2CCN(C(=O)c3ccc(C)cc3)CC2)cc1	-75.4

SMILES	hERG current change (%, negative = inhibition) at 10uM [%]
CC1CN(C(=O)c2ccc(CNS(=O)(=O)c3cccc(C(F)(F)F)c3)cc2)CC(C)O1 (centres unmarked)	9.72
CC(OC(=O)CCC(=O)c1cccs1)C(=O)NC1CCCCC1C (centres unmarked)	-6.24
Cc1ccc(S(=O)(=O)NCc2ccc(C(=O)NCCCN3CCN(C)CC3)cc2)cc1	19.3
Cn1ncc2c(Nc3ccc(O)cc3)nc(Cl)nc21	5.53
CCOCCCNC(=O)COc1ccc(OC)cc1	13.2
Cc1cnc(NC(=O)CSc2c(Cl)cccc2Cl)s1	-6.06
Cc1cccc(-c2nnc(NC(=O)c3cccs3)s2)c1	-21.7
O=C(Nc1ccnn1C1CCN(C2CCCCC2)CC1)c1ccccc1	-25.8
CC(C)C(=O)NC(Nc1cccc2cccnc12)C(Cl)(Cl)Cl (centres unmarked)	-17.8
Cc1cccc(NC(=O)COC(=O)c2ccc([N+](=O)[O-])o2)c1C	8.7
O=C(COc1ccc(F)cc1)Nc1c(C(=O)N2CCC(N3CCCCC3)CC2)oc2ccccc12	-81.1
CCOC(=O)c1cc(-c2ccccc2)sc1NC(=O)C(C)C	13.8
Cl.Nc1nc(Nc2cccc(F)c2)nc2ccccc12	-19.3
COC(=O)C1=C(C)NC(C)=C(C(=O)O[C@@H]2CCCN(Cc3ccccc3)C2)[C@@H]1c1cccc([N+](=O)[O-])c1.Cl	9.68
CCn1cc(S(=O)(=O)N2CCN(c3ccc(Cl)cc3)CC2)cn1	7.96
c1ccc(CCNc2ncnc3c2cnn3-c2ccccc2)cc1	-40.5
CC(=O)Nc1ccc(S(=O)(=O)Nc2ccc3c(c2)OCO3)cc1	17.2
CCOC(=O)C1=C(C)NC(=S)NC1c1ccc(OCC(=O)N2CCCCCC2)c(OC)c1 (centres unmarked)	14.2
O=C(O)C1CCCN(S(=O)(=O)c2cccc3cccnc23)C1 (centres unmarked)	10.9
COc1cc(C)c(Cl)cc1S(=O)(=O)NCCN1CCOCC1	15.9
